Test results taken from ChEMBL document CHEMBL1157539, “Thousands of chemical starting points for antimalarial lead identification” (Nature, 2010).

Experiments:
Format in all cases: functional
[1] = test system: Plasmodium falciparum; assay: GSK_TCMDC: Inhibition of Plasmodium falciparum 3D7 in whole red blood cells, using parasite LDH activity as an index of growth. Test compounds present at 2uM
[2] = test system: Plasmodium falciparum; assay: GSK_TCMDC: Inhibition of Plasmodium falciparum Dd2 in whole red blood cells, using parasite LDH activity as an index of growth. Test compounds present at 2uM
[3] = test system: HepG2; assay: GSK_TCMDC: Percent inhibition of human HepG2 cell line. Test compounds present at 10uM.

Compound | Inhibition [1] [%] | Inhibition [2] [%] | Inhibition [3] [%]
CN(Cc1cccc(C#N)c1)C1CCN(c2cc(NC(=O)c3ccc(F)cc3)ccn2)CC1.O=C(O)C(F)(F)F | 97 | 23 | 4
N#Cc1ccc2[nH]cc(C(=O)CCCCCN(Cc3ccccc3)Cc3ccccc3)c2c1 | 93 | 97 | 10
Cl.NC[C@H](CC1CCCCC1)NC(=O)c1ccc(-c2ccnc3[nH]ccc23)s1 | 98 | 4 | 39
CO/C(=C\C=C\c1cc2cc(Cl)c(Cl)cc2[nH]1)C(=O)NCCCN1CCN(c2ccc(OC)cc2)CC1 | 99 | 44 | 40
Fc1ccc(C=NNc2nc3ccccc3[nH]2)cc1 | 98 | 58 | 0
COC(=O)Nc1nc2cc3c(cc2s1)OCCO3 | 99 | 0 | 0
O=c1sn(-c2csc3ccccc23)c2ccccc12 | 94 | 54 | 14
CCCCCC(=O)NCC(NCCCNc1cc(=O)c2ccccc2[nH]1)c1cc(Br)cc(Br)c1 (stereo not drawn) | 96 | 66 | 0
CCOc1ccc(Br)cc1/C=C/C(=O)Nc1ccc2c(c1)CN(C)CCC2.O=C(O)C(F)(F)F | 97 | 37 | 18
CN1CCC(NCc2cccc(-c3ccc(S(=O)(=O)NCc4ccccc4)c(F)c3)c2)CC1.O=C(O)C(F)(F)F | 99 | 99 | 94
CC(C)Oc1ccc(C=CC(=O)Nc2noc3ccccc23)cc1 | 96 | 95 | 2
